High-throughput results from PubChem.
FECH inh – inhibitors of human ferrochelatase, primary screen, biochemical, purified FECH, Ni-mesoporphyrin absorbance; 20,000 compounds, 3.3% hits; Ni-mesoporphyrin absorbance 550 nm; AID 1671448, 2021; calls only at 10 µM (by protocol);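 active = enzyme reaction rate more than 3 SD below the solvent-only control wells on the same plate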;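 also: lower slope than DMSO wells means FECH inhibition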
Target sequence (P22830 whole entry, looked up): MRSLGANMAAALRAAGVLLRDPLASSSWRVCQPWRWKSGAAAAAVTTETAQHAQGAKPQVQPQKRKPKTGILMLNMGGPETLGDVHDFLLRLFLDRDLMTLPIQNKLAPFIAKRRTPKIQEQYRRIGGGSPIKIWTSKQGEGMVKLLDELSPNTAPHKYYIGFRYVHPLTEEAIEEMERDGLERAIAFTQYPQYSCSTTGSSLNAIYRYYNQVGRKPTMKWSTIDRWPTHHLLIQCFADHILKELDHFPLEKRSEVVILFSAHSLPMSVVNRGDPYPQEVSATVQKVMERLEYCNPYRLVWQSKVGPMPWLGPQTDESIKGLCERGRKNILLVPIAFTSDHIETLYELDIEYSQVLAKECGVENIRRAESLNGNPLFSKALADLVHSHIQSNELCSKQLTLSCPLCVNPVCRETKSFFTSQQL
Calls only. The sample as a whole holds a higher share of hits than the screen did.

`Cc1ccc(NCc2cc(=O)n3[nH]c(NCc4ccccc4)nc3n2)cc1` gave FECH inh inactive.
Screening CCc1cccc(N2C(=O)N(CC(=O)NC3CCCCC3)c3ccccc3S2(=O)=O)c1 returned FECH inh inactive.
Screening Cc1ncc(CO)c2cc(C3=NS(=O)(=O)c4ccccc4N3)c(=O)oc12 returned FECH inh active.
`O=C(CN1CCCN(Cc2cccc(F)c2)S1(=O)=O)Nc1ccccc1` gave FECH inh inactive.
Screening Cc1cccc(NC(=O)CC(=O)NC[C@@H]2CCCO2)c1C returned FECH inh inactive.
`CC(C)NC(=O)c1nc[nH]c1C(=O)NCC1CC1` gave FECH inh inactive.
`COc1ccc(C2C=C(c3ccccc3)Nc3nc(NS(=O)(=O)c4ccc(C)cc4)nn32)cc1` (stereo not drawn) gave FECH inh inactive.
Screening COc1ccc(C(=O)N(Cc2nc3nc(C)cc(C)n3n2)c2cccc(C)c2)cc1OC returned FECH inh inactive.
CCCc1cc(=O)n2[nH]c(CNc3cccc(Cl)c3)nc2n1 was read as FECH inh active.
`COc1ccc(-c2cc(C(=O)Nc3ccc(S(N)(=O)=O)cc3)no2)cc1` gave FECH inh active.
Cc1ccc(Nc2c(-c3ccc4c(c3)CCCC4)c(=O)c2=O)c(Cl)c1 was read as FECH inh inactive.
For CC(C)C1CN(C(=O)CN2C(=O)CNC2=O)CCC(=O)N1CC1CC1 (stereo not drawn) the results were FECH inh inactive.
For CCc1[nH]c2ccc(CNC(=O)CC3CCS(=O)(=O)CC3)cc2c1C the results were FECH inh inactive.
O=C(NC1CCc2ccccc21)c1nc[nH]c1C(=O)NCc1ccccn1 (stereo not drawn) was read as FECH inh active.
`O=C(Nc1nc2n(n1)C(c1c(F)cccc1Cl)C=C(c1ccccc1)N2)c1ccco1` (stereo not drawn) gave FECH inh inactive.
Screening O=C(NC(c1ccccc1)c1ccccc1)c1nc[nH]c1C(=O)NCc1ccccn1 returned FECH inh active.
For COc1ccc(C(=O)N(Cc2nc3nc(C)cc(C)n3n2)c2ccc(Cl)cc2)cc1 the results were FECH inh inactive.
For CC(C)CC(=O)Nc1nc2n(n1)C(c1ccccc1Cl)C=C(c1ccccc1)N2 (stereo not drawn) the results were FECH inh inactive.
For CCC(NC(=O)CCC(=O)NC1CCCCCCC1)c1ccnn1C (stereo not drawn) the results were FECH inh active.
`CCCC(=O)Nc1nc2n(n1)C(c1ccccc1Cl)C=C(c1ccc(C)cc1)N2` (stereo not drawn) gave FECH inh inactive.
CC(C)CC(=O)Nc1nc2n(n1)C(c1c(F)cccc1Cl)C=C(c1ccccc1)N2 (stereo not drawn) was read as FECH inh active.
Screening Cc1nc(-c2ccc(NC(=O)Nc3ccc(S(N)(=O)=O)cc3)cc2)no1 returned FECH inh inactive.
COc1ccccc1CNC(=O)CN1c2ccc(Br)cc2-c2ccccc2S1(=O)=O was read as FECH inh inactive.
`CCN(CC(=O)Nc1cccc(F)c1C)Cc1cnn(CC)c1` gave FECH inh inactive.
`Cc1ccc(C)c(OCC(=O)N(C)C(C)c2ccncn2)c1C` (stereo not drawn) gave FECH inh inactive.
CCC(C)Nc1nc(Nc2ccc(Cl)cc2)c2cnn(-c3ccccc3)c2n1 (stereo not drawn) was read as FECH inh inactive.
For COc1cccc(CN(C(=O)c2ccc(-c3ccn[nH]3)cc2)C2CC2)c1 the results were FECH inh inactive.
Cc1ccc(Cl)cc1Nc1cc(C(C)C)nc2nc(-c3cccnc3)nn12 was read as FECH inh inactive.
Screening COc1ccc(OCC(=O)Nc2cccc(OCc3cc(=O)n4cc(Cl)ccc4n3)c2)cc1 returned FECH inh inactive.
CCc1ccc2c(c1)-c1ccccc1S(=O)(=O)N2CC(=O)Nc1ccc2c(c1)OCO2 was read as FECH inh inactive.
COc1ccc(Nc2c(-c3ccc4c(c3)CCCC4)c(=O)c2=O)c(OC)c1 was read as FECH inh active.
Cc1cc(C)cc(NC(=O)NCCn2c(-c3ccncc3)nc3cccnc32)c1 was read as FECH inh inactive.
For Nc1nnc(CCCNC(=O)C2(c3ccccc3F)CC2)s1 the results were FECH inh inactive.
For C[C@H](C(N)=O)n1cnc(-c2ccccc2)c1-c1cccn1-c1ccccn1 the results were FECH inh inactive.
O=c1cc(CNc2ccc(Cl)cc2)nc2nc(NCc3ccc(F)cc3)[nH]n12 was read as FECH inh inactive.
Screening COc1ccc(CCNc2ncnc3oc4c(c23)CCCC4)c(OC)c1 returned FECH inh inactive.
Screening Cc1ccc2[nH]c3c(=O)n(CCC(=O)NCCc4ccc(S(N)(=O)=O)cc4)cnc3c2c1 returned FECH inh inactive.
For Cc1cc(Cl)ccc1Nc1c(-c2ccc3c(c2)CCCC3)c(=O)c1=O the results were FECH inh inactive.
